# Screening results from PubChem.
# IL-1B inflam inh: inflammasome signaling inhibition, IL-1 beta readout. THP-1 LPS/ATP IL-1B secretion, AlphaLISA, 16 h; active compounds read low. activity change, % at 57.5 µM. 4.7% of 360,000 active. AID 743279; in the data active = activity change below about -50%; inconclusive = mostly about -30% to -49%
#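 Secreted IL-1B measured by AlphaLISA bead assay after 16 h compound exposure of THP-1 cells; compounds (final up to 57.5 uM) added 1 h before LPS (250 ng/mL) and ATP (1.25 mM) stimulation; lower signal means less secretion.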
# ClpP mod: qHTS Assay for Activators of ClpP; ATP-dependent Clp protease proteolytic subunit (Bacillus subtilis (strain 168)), P80244; purified B. subtilis ClpP, FRET peptide cleavage, 20 min; Potency, µM (highest dose often 57.5 µM); 1.9% of 340,000 active; AID 651965, 2013; active = well fitted falling curve with a large enough effect; inconclusive = small, poorly fitted or top-dose-only effect; inactive = no such curve, though single readings can be large or run the other way; also: the source files actives as falling curves though it sought activators and does not explain the sign; nearly all actives have a fitted effect of over 65% in size
# Target sequence (P80244 whole entry, looked up): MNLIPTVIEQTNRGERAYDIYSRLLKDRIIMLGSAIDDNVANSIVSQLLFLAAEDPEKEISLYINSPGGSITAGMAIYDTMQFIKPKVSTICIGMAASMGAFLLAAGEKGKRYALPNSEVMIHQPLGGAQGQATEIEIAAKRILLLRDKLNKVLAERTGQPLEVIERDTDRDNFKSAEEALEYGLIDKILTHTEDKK
#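 Buffer: 100 mM Tris/HCl pH8, 100 mM KCl, 0.05% low protease BSA, 2.5% glycerol, 0.01% Tween-20. ClpP 10 microg/mL final; 20 min RT; delta FRET normalized to ADEP and DMSO controls.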
# TDP1 cell CPT: DT40-hTDP1 cell growth loss with CPT; chicken DT40 Tdp1-/-;hTDP1 cells + 20 nM CPT, ATP luminescence, 48 h; AID 686979; Potency, µM (series often up to 46.2 µM), most hits filed as inhibitors; 12% of 420,000 active; also: nearly all actives have a fitted effect of over 55% in size
#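 Chicken DT40 Tdp1-/- cells stably complemented with human TDP1 were seeded at 400 cells/well in medium containing 20 nM camptothecin, exposed to pin-transferred compounds, and grown at 37 °C for at least 48 hr. Viability was read as ATP luminescence.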
# DRD3 agonist: activates the human D3 dopamine receptor | D3R DiscoveRx beta-arrestin cells, luminescence, 90 min | 0.58% of 410,000 active | max activation, % | AID 652048; in the data active = max activation above about 30%
#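 Agonist-mode cell screen: cells plated at 1500/well and incubated overnight at 37 °C, then exposed to library compounds for 90 min at 37 °C. Detection reagent was added for 30–60 min at room temperature, and luminescence was read.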
# TDP1 cell noCPT: qHTS for Inhibitors of human tyrosyl-DNA phosphodiesterase 1 (TDP1): qHTS in cells in absence of CPT; DT40 Tdp1-/- hTDP1 cells, no CPT, ATP luminescence, 48 h; Potency, µM (doses to about 46.2 µM), hits mostly inhibitors; 15% of 420,000 active; also: nearly all actives have a fitted effect of over 55% in size
#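 Camptothecin absent (DMSO only). Human TDP1-complemented DT40 knockout cells, 400 cells/well, 37 °C for minimum 48 hr; ATP measured via CellTiter-Glo, 30 min dark incubation, luminescence.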
# DRD3 antagonist: antagonists of human D3 dopamine receptor | P35462 | D3R cells, DiscoveRx beta-arrestin luminescence, antagonist mode; active compounds read low | max response, negative = inhibition, % | 2.5% of 360,000 active; in the data active = max response below about -50%; inconclusive = no clear call, values can overlap the other calls
#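 Cells expressing the human receptor were seeded at 1500 cells/well, incubated overnight at 37 degrees C in 5% CO2, then exposed to library compounds with dopamine controls for 90 minutes at 37 degrees C before luminescent detection.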
# Hits are given with their value; 0 = inactive; ? = inconclusive; - = not tested or not shown. Compounds with a hit are over-represented: about 21% of the library has one in this group of screens. Unless noted, calls follow the shape of the dose curve; as a rule, active = well fitted inhibition curve with a large enough effect; inconclusive = small, poorly fitted or top-dose-only effect; inactive = flat fitted curve, though single readings scatter.
SMILES,IL-1B inflam inh,ClpP mod,TDP1 cell CPT,DRD3 agonist,TDP1 cell noCPT,DRD3 antagonist
CCn1c(=O)c2c(n3cnnc13)-c1ccccc1CC21CCCCC1,0,0,13µM,0,?,0
CC(C)c1ccc(NC(=O)C2CCCN(S(=O)(=O)c3ccc4[nH]c(=O)ccc4c3)C2)cc1 (configuration not stated),-,0,11.6µM,0,0,-
CN(CC(=O)Nc1cccc(F)c1)CC(=O)Nc1ccccc1[N+](=O)[O-],0,0,23µM,0,12µM,0
O=C(OCC(=O)N1CCNC1=O)c1ccccc1Cl,0,0,0,0,0,0
Cc1noc(C)c1NC(=O)Nc1cccc2c1O[C@@H](CN(C)Cc1ccc3c(c1)OCO3)[C@@H](C)CN([C@H](C)CO)C2=O,?,0,0,0,0,0
Cc1ccc(S(=O)(=O)N(C)CC(=O)NNC(=O)CCNS(=O)(=O)c2cccc(C)c2)cc1,0,0,0,0,?,0
CC1Cc2cc(S(=O)(=O)N3CCN(C)CC3)ccc2N1C(=O)C1CC1 (configuration not stated),0,0,0,0,0,0
O=C(COc1ccc([N+](=O)[O-])cc1)Nc1cccnc1,0,-,0,0,0,0
C=C1Cc2c(Cl)cc3[nH]c4c5c3c2[C@@]2(O)[C@@H]1C[C@@H]2C(C)(C)O[C@H]5[C@@H]1CC[C@@]2(O)[C@@]35O[C@@H]3[C@@H](O)[C@@H](C(=O)O)O[C@H]5CC[C@]2(C)[C@@]41C,-,-,5.8µM,-,4.1µM,-
Cc1nn(-c2ccccc2)c2c1N(CCCC(=O)NCc1ccc(Cl)cc1)C(=O)CS2,-,0,26µM,0,23µM,-
O=C(C1CC1)N1CCc2cc(Br)cc(S(=O)(=O)N3CCCCCC3)c21,0,0,?,0,21µM,0
COc1cccc(C(=O)CC(=O)C(=O)Nc2cc(OC)ccc2OC)c1,0,-,18µM,0,23µM,0
CCOC(=O)C1(CCCc2ccccc2)CCN(Cc2cn(CC)nc2C)CC1,-77,-,?,0,?,0
CCn1c2c(c(=O)n3ncc(C(=O)Nc4ccc(OC(F)(F)F)cc4)c13)CN(Cc1ccc(OC)cc1)CC2,-,?,?,0,23µM,-
O=C(NCCCN1CCOCC1)c1ccc(N2CCOCC2)c([N+](=O)[O-])c1,0,0,0,0,0,0
CCOc1ccc2c(c1)NC(c1cccs1)=NC(c1ccc(F)cc1)=N2,-,0,23.1µM,0,?,-
CCOC(=O)c1c(C)n(-c2ccc(OC)cc2)c2ccc(O)c(CN(C)C)c12,0,0,26µM,0,16µM,0
COc1ccc(OC)c(N/C(N)=N/c2nc(C)cc(C)n2)c1,-77,0,?,0,18µM,0
O=C(COC(=O)COc1ccccc1)Nc1ccc(Br)cc1Br,0,0,0,0,0,0
C[C@@H](c1ccccc1)N1C[C@@H](COCc2ccccc2)Oc2cc(N3CC[C@H](O)C3)ccc2S1(=O)=O,0,0,?,0,18µM,0
Cc1ccc(SCCNC(=S)Nc2ccc(C)cc2C)cc1,0,0,0,0,0,0
CC(CCc1ccc(O)cc1)NCCC(c1ccccc1)c1ccccc1 (configuration not stated),0,-,?,0,5.17µM,?
O=C(O)c1ccc(Nc2ncnc3scc(-c4ccccc4)c23)cc1,0,0,2.59µM,0,4.11µM,0
COc1cccc(C(=O)OCC(=O)Nc2ccc3c(c2)OCCO3)c1,0,-,0,0,?,0
O=C(Nc1ccccc1)OCC(CN1CCCCC1)OC(=O)Nc1ccccc1 (configuration not stated),?,0,?,0,?,-89
Cc1ccc(C)c(NC(=O)Cn2cnc3nc4c(cc3c2=O)CCCC4)c1,-,0,0,0,?,-
c1ccc(CN2CCC(CNc3ncnc4ccccc34)C2)cc1 (configuration not stated),0,-,20.6µM,0,10.3µM,-63.6
O=C(COc1ccccc1)Nc1c(C(=O)N2CCC(N3CCCCC3)CC2)oc2ccccc12,0,0,?,0,?,0
